Only some compounds are listed: those with a hit (about 1.2% of all), similar ones and a draw of the others.
RGS8-Gao reg: modulates binding of RGS8 to human Galphao | response (percent of control binding), % at 10 µM | AID 1423 | multiplexed bead flow cytometry; actives lie on both sides | actives 0.34% (n = 220,000) | P09471; in the data active = response below about 60% or above about 140%; inactive = in between;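 also: Galphao activated as the GDP aluminium fluoride complex binding bead-coupled RGS8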
Target sequence (P09471 whole entry, looked up): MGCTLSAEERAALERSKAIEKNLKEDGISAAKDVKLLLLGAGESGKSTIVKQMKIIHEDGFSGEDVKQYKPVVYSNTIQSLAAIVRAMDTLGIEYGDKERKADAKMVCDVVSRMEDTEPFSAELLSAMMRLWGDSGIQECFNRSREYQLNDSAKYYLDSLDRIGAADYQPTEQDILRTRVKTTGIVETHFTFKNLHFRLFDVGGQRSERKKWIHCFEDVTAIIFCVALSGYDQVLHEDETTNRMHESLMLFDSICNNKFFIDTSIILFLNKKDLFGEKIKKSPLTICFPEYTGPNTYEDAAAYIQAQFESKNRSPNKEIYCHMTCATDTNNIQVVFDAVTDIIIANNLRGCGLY
RGS4-Gao reg: human RGS4-Galphao interaction regulation | binding response (% of control), % at 10 µM | AID 1415 | Multiplexed bead flow cytometry, RGS4-Galphao binding; actives lie on both sides | actives 0.33% (n = 220,000); in the data active = binding response below about 49% or above about 150%; inactive = in between;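 also: fluorescent Galphao activated with aluminum fluoride binding bead-coupled RGS4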
Avidin fluor: avidin bead compound fluorescence profile. Avidin beads, compound fluorescence 488/530 nm, flow cytometry; active compounds read high. fluorescence (KMESF) at 10 µM. actives 0.38% (n = 220,000); in the data active = fluorescence above about 47
RGS7-Gao: modulates binding of RGS7 to human Galphao. Multiplexed bead flow cytometry; actives lie on both sides. binding response (% of control), % at 10 µM. actives 0.35% (n = 220,000). AID 1439; in the data active = binding response below about 49% or above about 150%; inconclusive = no clear call, values can overlap the other calls; inactive = in between;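 also: fluorescent Galphao held in activated GDP-AlF4 state binding bead-coupled RGS7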
GSH bead fluor: GSH bead compound fluorescence profile | GSH beads flow cytometry, compound fluorescence 488/530 nm; active compounds read high | fluorescence (KMESF) at 10 µM | actives 0.25% (n = 190,000) | AID 1776; in the data active = fluorescence above about 89;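 also: glutathione beads carrying GST-tagged Bcl family fusion proteins plus one bare bead set; values are compound well signal with DMSO vehicle wells as background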
RGS16-Gao: regulators of human RGS16-Galphao interaction; O15492+P09471; bead-based flow cytometry RGS16-Galphao binding, fluorescence; actives lie on both sides; binding response (% of control), % at 10 µM; actives 0.38% (n = 220,000); AID 1441; call rule not given here;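 also: Galphao activated by GDP with aluminum fluoride before binding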
Target sequence (O15492 whole entry, looked up): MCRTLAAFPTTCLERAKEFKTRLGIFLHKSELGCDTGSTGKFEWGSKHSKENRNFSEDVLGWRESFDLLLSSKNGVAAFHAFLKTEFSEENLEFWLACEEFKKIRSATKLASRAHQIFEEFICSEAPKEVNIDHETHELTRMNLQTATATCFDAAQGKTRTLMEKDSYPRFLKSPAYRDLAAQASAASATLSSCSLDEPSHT
Target sequence (P09471 whole entry, looked up): as the sequence (P09471 whole entry, looked up) above
The depositor's hits bear a star.

Results for Nn1c(SCc2cn3ccsc3n2)nnc1-c1ccncc1 ?
RGS8-Gao reg: 103; RGS4-Gao reg: 103; Avidin fluor: 7; RGS7-Gao: 106; GSH bead fluor: 266*; RGS16-Gao: 102

Results for Cc1ccc(S(=O)(=O)Nc2cc(=O)[nH]c(SCC(=O)Nc3cccc(C)c3)n2)cc1 ?
RGS8-Gao reg: 97; RGS4-Gao reg: 97; Avidin fluor: 5; RGS7-Gao: inconclusive; RGS16-Gao: 96

Results for O=C(CN1C(=O)c2ccccc2S1(=O)=O)NCCC1=CCCCC1 ?
RGS8-Gao reg: 99; RGS4-Gao reg: 85; Avidin fluor: 4; RGS7-Gao: 90; GSH bead fluor: 117*; RGS16-Gao: 91

How did COc1cc(S(=O)(=O)N(Cc2cccs2)CC2CCCO2)ccc1-n1cnnn1 (centres undefined) do in these assays?
RGS8-Gao reg: 102; RGS4-Gao reg: 97; Avidin fluor: 50*; RGS7-Gao: 126; GSH bead fluor: 17; RGS16-Gao: 108

What do the screens show for `COc1ccc(C2(C)NC(=O)N(CC(=O)Nc3ccc(S(=O)(=O)N4CCCC4)cc3)C2=O)cc1` (centres undefined)?
RGS8-Gao reg: 100; RGS4-Gao reg: 105; Avidin fluor: 9; RGS7-Gao: 101; GSH bead fluor: 12; RGS16-Gao: 103

What do the screens show for `CN(C)S(=O)(=O)c1ccc2nnn(O)c2c1`?
RGS8-Gao reg: 99; RGS4-Gao reg: 97; Avidin fluor: 5; RGS7-Gao: 98; GSH bead fluor: 20; RGS16-Gao: 97

What do the screens show for `COc1ccc(Cl)cc1N1C(=O)CC(N2CCc3ccccc32)C1=O` (centres undefined)?
RGS8-Gao reg: 94; RGS4-Gao reg: 92; Avidin fluor: 7; RGS7-Gao: 88; GSH bead fluor: 264*; RGS16-Gao: 98

What do the screens show for `CCn1c(SCC(=O)N2CCN(c3ccccc3)CC2)nnc1-c1ccncc1`?
RGS8-Gao reg: 99; RGS4-Gao reg: 98; Avidin fluor: 4; RGS7-Gao: 101; GSH bead fluor: 148*; RGS16-Gao: 95

Results for COc1ccc(CCNC(=O)CN(c2ccccc2OC)S(C)(=O)=O)cc1OC ?
RGS8-Gao reg: 104; RGS4-Gao reg: 105; Avidin fluor: 8; RGS7-Gao: 103; GSH bead fluor: 263*; RGS16-Gao: 107

How did Cc1ccc(C(=O)NCC(=O)N/N=C/c2sccc2C)cc1[N+](=O)[O-] do in these assays?
RGS8-Gao reg: 98; RGS4-Gao reg: 102; Avidin fluor: 10; RGS7-Gao: 103; GSH bead fluor: 23; RGS16-Gao: 102

What do the screens show for `O=C(CN(C(=O)CCC(=O)Nc1nccs1)c1cccc(F)c1)NCC1CCCO1` (centres undefined)?
RGS8-Gao reg: 98; RGS4-Gao reg: 105; Avidin fluor: 59*; RGS7-Gao: 116; GSH bead fluor: 37; RGS16-Gao: 101

What do the screens show for `CC(C)OC(=O)CSc1nc(Cc2ccccc2)nc2ccccc12`?
RGS8-Gao reg: 109; RGS4-Gao reg: 108; Avidin fluor: 13; RGS7-Gao: 109; GSH bead fluor: 12; RGS16-Gao: 116

What do the screens show for `CN(c1cccc(NC(=O)c2cccc([N+](=O)[O-])c2)c1)S(C)(=O)=O`?
RGS8-Gao reg: 100; RGS4-Gao reg: 102; Avidin fluor: 11; RGS7-Gao: 104; GSH bead fluor: 22; RGS16-Gao: 103

How did c1ccc(Cn2cc(CN3CCCO3)c(-c3ccc4c(c3)OCO4)n2)cc1 do in these assays?
RGS8-Gao reg: 95; RGS4-Gao reg: 97; Avidin fluor: 6; RGS7-Gao: 96; GSH bead fluor: 17; RGS16-Gao: 96

How did CC(=O)OCC(=O)Nc1ccc(Cl)cc1Cl do in these assays?
RGS8-Gao reg: 112; RGS4-Gao reg: 124; Avidin fluor: 4; RGS7-Gao: 114; GSH bead fluor: 231*; RGS16-Gao: 113

Results for COc1ccc(NC(=O)CSc2ccc(NC(C)=O)cc2)cc1S(=O)(=O)N1CCCCC1 ?
RGS8-Gao reg: 100; RGS4-Gao reg: 136; Avidin fluor: 74*; RGS7-Gao: 133; GSH bead fluor: 23; RGS16-Gao: 105

What do the screens show for `COC(=O)c1c(NC(=O)CSc2nnc(-c3ccco3)n2Cc2ccccc2)sc(C)c1C`?
RGS8-Gao reg: 102; RGS4-Gao reg: 100; Avidin fluor: 8; RGS7-Gao: 104; GSH bead fluor: 268*; RGS16-Gao: 102

How did O=C(N/N=C/c1cc([N+](=O)[O-])ccc1N1CCNCC1)c1ccc([N+](=O)[O-])cc1 do in these assays?
RGS8-Gao reg: 101; RGS4-Gao reg: 94; Avidin fluor: 15; RGS7-Gao: 93; GSH bead fluor: 20; RGS16-Gao: 99

How did CC(C)CCn1cnc2c(oc3nc4c(cc32)CCCC4)c1=O do in these assays?
RGS8-Gao reg: 95; RGS4-Gao reg: 97; Avidin fluor: 6; RGS7-Gao: inconclusive; RGS16-Gao: 96

What do the screens show for `O=C(CCCN1C(=O)c2ccccc2C1=O)NC1=NCCS1`?
RGS8-Gao reg: 104; RGS4-Gao reg: 100; Avidin fluor: 8; RGS7-Gao: 98; GSH bead fluor: 259*; RGS16-Gao: 96

What do the screens show for `Cc1ccc(NC(=O)c2ccc(OC(=O)CCN3C(=O)c4ccccc4C3=O)cc2)cc1`?
RGS8-Gao reg: 99; RGS4-Gao reg: 96; Avidin fluor: 48*; RGS7-Gao: 106; GSH bead fluor: 10; RGS16-Gao: 100

How did O=C(CCN1CCCCC1)Nc1ccc(Br)cc1 do in these assays?
RGS8-Gao reg: 102; RGS4-Gao reg: 104; Avidin fluor: 49*; RGS7-Gao: 108; GSH bead fluor: 20; RGS16-Gao: 103

What do the screens show for `O=C(Cn1cnc([N+](=O)[O-])n1)N/N=C/c1cc(Cl)ccc1O`?
RGS8-Gao reg: 99; RGS4-Gao reg: 98; Avidin fluor: 9; RGS7-Gao: inconclusive; GSH bead fluor: 10; RGS16-Gao: 98

What do the screens show for `COC(=O)c1ccc(-c2ccc(C(=O)N3CCCN(C)CC3)cc2)cc1`?
RGS8-Gao reg: 101; RGS4-Gao reg: 104; Avidin fluor: 6; RGS7-Gao: 103; GSH bead fluor: 256*; RGS16-Gao: 109

Results for COc1ccc(-c2csc(NC(=O)COC(=O)C3=COCCO3)n2)cc1 ?
RGS8-Gao reg: 105; RGS4-Gao reg: 111; Avidin fluor: 13; RGS7-Gao: 112; GSH bead fluor: 11; RGS16-Gao: 111

How did Cn1c2ccccc2c2c(C(=O)N3CCN(C(=O)c4ccco4)CC3)cn(C3CCCCC3)c(=O)c21 do in these assays?
RGS8-Gao reg: 93; RGS4-Gao reg: 65; Avidin fluor: 11; RGS7-Gao: 71; GSH bead fluor: 149*; RGS16-Gao: 62

What do the screens show for `O=C(c1ccccn1)N(Cc1cccs1)C1(C(=O)NC2CCCCC2)CCCCC1`?
RGS8-Gao reg: 98; RGS4-Gao reg: 96; Avidin fluor: 11; RGS7-Gao: 95; GSH bead fluor: 16; RGS16-Gao: 99

What do the screens show for `N/N=c1\sc2ccccc2n1-c1ccccc1`?
RGS8-Gao reg: 106; RGS4-Gao reg: 106; Avidin fluor: 47*; RGS7-Gao: 104; GSH bead fluor: 14; RGS16-Gao: 104

Results for Cn1c(=O)c2c(nc(NCCCO)n2CCc2ccccc2)n(C)c1=O ?
RGS8-Gao reg: 104; RGS4-Gao reg: 102; Avidin fluor: 50*; RGS7-Gao: 105; GSH bead fluor: 20; RGS16-Gao: 105

High-throughput results as filed in PubChem BioAssay.
